Screens deposited in PubChem by National Center for Advancing Translational Sciences (NCATS).
Rows were chosen to be rich in hits. Some 2.4% of all compounds tested hit in one or more screens of this group.
FUS suppressor = qHTS for Suppressors of FUS Proteinopathy: Primary screen using FUS-linked yeast assay; AID 1347120, 2019; 0.24% of 390,000 active; Potency, µM (doses to about 76.6 µM), hits mostly activators; S. cerevisiae FUS-expressing, growth rescue, OD600, 24 h; note: nearly all actives have a fitted effect of over 55% in size
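Galactose (2%) drives FUS expression in yeast precultured in raffinose; seeding density OD 0.005. Test compounds incubated 24hr at 30C and 99% humidity before absorbance at 600 nm was measured.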
Mito fusion act = qHTS Assay for Small Molecule Inhibitors of Mitochondrial Division or Activators of Mitochondrial Fusion; 0.23% of 320,000 active; Potency, µM (highest dose often 46.1 µM), most hits filed as activators; S. cerevisiae fusion-defective mutant growth rescue, CellTiterGlo 48 h; AID 485298, 2010; note: nearly all actives have a fitted effect of over 45% in size
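Temperature-sensitive fusion-defective S. cerevisiae (e.g. fzo1-1, mgm1-5) were grown with compound in YPEG medium (3% ethanol, 3% glycerol) for 48 hours at 37C. Growth rescue was measured as viability by CellTiterGlo luminescence after 10 minutes at ambient.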
TDP-43 yeast inh = qHTS of TDP-43 Inhibitors. AID 652104, 2013. Potency, µM (highest dose often 46.1 µM), most hits filed as activators. 1.8% of 410,000 active. TDP-43 expressing yeast growth rescue, BacTiter-Glo, 24 h; note: nearly all actives have a fitted effect of over 50% in size
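Galactose-induced TDP-43 yeast, OD600=0.02, compound pinned; 24 hr, 30 deg C; BacTiter-Glo luminescence for growth. Inhibitors of TDP-43 toxicity read as activators.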
A-T KAP1 phos = qHTS Assay for Identifying a Potential Treatment of Ataxia-Telangiectasia | AID 485349, 2010 | 0.19% of 320,000 active | Potency, µM (doses to about 57.5 µM), usual class: activators | F2112 A-T fibroblasts, KAP-1 phosphorylation AlphaLISA; neocarzinostatin DNA damage 30 min before lysis; note: nearly all actives have a fitted effect of over 45% in size
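hTERT-immortalized A-T patient fibroblasts (F2112), 500 cells/well in OPTI-MEM, 1% FBS, got compounds for 60 min, then NCS for 30 min at 37C. Lysates were then assayed for phospho-KAP-1 by AlphaLISA (anti-pKAP1 donor, anti-KAP1 acceptor beads), 6 hr at 25C.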
aSyn yeast inh = qHTS of alpha-syn Inhibitors. Yeast expressing alpha-synuclein, growth rescue, BacTiter-Glo, 24 h. 0.14% of 370,000 active. Potency, µM (top dose mostly 46.1 µM), usual class: activators; note: nearly all actives have a fitted effect of over 65% in size
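Rescue of yeast growth: cells expressing toxic alpha-synuclein, induced in galactose at OD600 0.02, incubated with compound 24 h at 30 C. ATP luminescence quantified growth; inhibitors of toxicity appear as activators.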
Abeta yeast res = qHTS for compounds that reverse cellular toxicity of Amyloid beta (A-beta) peptide in yeast: Primary Screen; yeast expressing A-beta42, growth rescue, OD600, 48 h; response scale: 0% DMSO, 100% iron-clioquinol control; Potency, µM (titrated, usually from 46.1 µM), usual class: activators; 0.063% of 410,000 active; AID 1347071, 2019; note: nearly all actives have a fitted effect of over 55% in size
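Growth rescue measured by 600 nm absorbance after 48 h yeast culture at 30 C with compound. Values normalized between DMSO and an equimolar ferric chloride plus clioquinol control.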
Numbers stand for hits; i = inactive; ? = inconclusive; nt = no result shown; ! = repeats disagree; [ ] = remark or other dose. Calls come from the whole dose curve; as a rule, active = well fitted curve in the direction sought with a large enough effect; inconclusive = small, poorly fitted or top-dose-only effect, or another doubt; inactive = no such curve, though single readings can be large; an effect the other way counts as inactive or inconclusive.

SMILES | FUS suppressor | Mito fusion act | TDP-43 yeast inh | A-T KAP1 phos | aSyn yeast inh | Abeta yeast res
Cc1cc(C)c2c(=O)cc(C(=O)NCc3ccccc3)oc2c1 | i | i | i | 35µM | i | i
Cc1ccc(CNC(=O)COCc2cc(-c3ccc4c(c3)OCO4)on2)cc1 | i | nt | i | nt | nt | i
CCOc1ccccc1NC(=O)COC(=O)c1cc(C(=O)OC)cc([N+](=O)[O-])c1 | i | i | i | i | i | i
Clc1ccc(-c2nc3ccc(Br)cn3c2Cc2ccsc2)cc1 | i | nt | 35µM | nt | i | i
Cc1c(Cl)cccc1NC(=O)C(=O)NCC(c1cccnc1)N1CCN(c2ccccc2)CC1 (stereo not drawn) | i | nt | i | nt | nt | i
Cc1onc(-c2c(Cl)cccc2Cl)c1C(=O)c1ccc(F)cc1 | i | i | 13µM | i | i | i
Cc1c(NC(=O)c2ccc(-c3cccc([N+](=O)[O-])c3)o2)cccc1-c1nc2cc(Cl)ccc2o1 | i | nt | i | nt | i | i
O=C(Nc1nnc(-c2cccs2)o1)c1cccc(Oc2ccccc2)c1 | i | i | 3.98µM | i | ? | i
COC(=O)[C@@]12CCCCN1[C@H](c1ccc(-c3ccccc3)cc1)[C@H]1C(=O)N(C)C(=O)[C@H]12 | i | ? | i | i | i | i
Cc1ccccc1N1C(=O)c2ccccc2N2C(=O)c3ccccc3C12 (stereo not drawn) | i | 14µM | ? | i | i | i[9.22 µM]
O=C(c1ccc(-c2cccc(C(F)(F)F)c2)o1)N1CCN(c2ccccc2O)CC1 | i | i | 16µM | i | i | ?
Cc1nc2nc(SCC(=O)NCCc3ccc(Cl)cc3)nn2c(C)c1Cc1ccccc1Cl | ? | nt | ? | nt | nt | i
COC(=O)[C@@]12C[C@@H](CC(=O)NCc3cccc4ccccc34)C(=O)N(Cc3ccc4c(c3)OCO4)C1=CCC(C)(C)C2 | 6.3µM | nt | i | nt | i | i
CN1/C(=C\C(=O)Nc2ccc(F)cc2)C(C)(C)c2ccccc21 | nt | 10µM | i | i | i | i
Cc1cc(C(=O)O[C@@H]2CCC[C@]3(C(=O)N(Cc4ccccc4)c4ccccc43)[C@H]2NC(=O)CCc2ccccc2)no1 | i | nt | nt | nt | nt | nt
CN(C)c1ccc(C(I)C(I)c2ccnc3ccccc23)cc1 (stereo not drawn) | nt | nt | nt | nt | i | nt
CN(C(=S)NC(=O)C12CC3CC(CC(C3)C1)C2)c1ccc(O)cc1 | i | nt | 17.8µM | i | i | i
O=C(CSc1nc2sc3c(c2c(=O)n1-c1ccc(Cl)cc1)CCC3)Nc1ccc(C(=O)O)cc1 | i | nt | nt | nt | nt | nt
Cc1nc2ccccc2nc1N1CCCCC1 | i | i | i | i | i | i
Cc1ccc2c(c1)C(=O)CC(c1ccc3c(c1)OCCO3)O2 (stereo not drawn) | i | i | 11.2µM | i | i | i
Cc1ccc(CCNc2nc3c(S(=O)(=O)c4ccc(C)cc4)nnn3c3ccsc23)cc1 | i | nt | i | nt | nt | i
CCCc1noc(-c2ccc(N3CCCCC3)c([N+](=O)[O-])c2)n1 | i | nt | ? | nt | nt | i
CCN(CC)CCCn1c(C)cc2c(c1=O)C(c1ccccc1)C(C#N)=C(N)O2 (stereo not drawn) | i | 11.2µM | i | i | i | i
COc1ccc(-c2csc(C(O)c3ccccc3)n2)cc1 (stereo not drawn) | i | nt | ? | nt | i | i
COc1cccc(-c2sc3ccc(OC)cc3c2C#CC(C)(C)O)c1 | ? | ? | 18µM | ? | i | i
SMILES | FUS suppressor | Mito fusion act | TDP-43 yeast inh | A-T KAP1 phos | aSyn yeast inh | Abeta yeast res
ONC(=Nc1ccccc1)c1ccc(Cl)cc1 | i | i | 13µM | i | i | i
COc1ccc(CCC(=O)NCCc2csc(-c3cccc(C)c3)n2)cc1 | i | nt | ? | nt | nt | i
O=C(NNC1=C(C(=O)C(F)(F)F)CCC1)c1ccccc1O | i | i | i | i | i | i
CCOc1ccc(N2CC(NC(=O)Cc3ccccc3)CC2=O)cc1 (stereo not drawn) | i | nt | i | nt | nt | i
CC1CCc2onc(C(=O)NCc3ccco3)c2C1 (stereo not drawn) | i | i | 25.1µM | i | i | i
COC(=O)[C@@]12C[C@@H](CC(=O)NCc3ccc(OC)c(OC)c3)C(=O)N(CCc3ccc(OC)c(OC)c3)C1=CCC(C)(C)C2 | ? | nt | i | nt | i | i
CCCN1C(=O)/C(=C/c2ccc3c(c2)OCO3)NC1=S | i | i | 14µM | i | i | ?
O=C1/C(=C/c2ccsc2)CC/C1=C\c1cccs1 | nt | 11.6µM | nt | nt | i | nt
COc1ccccc1-c1noc(-c2cccnc2)n1 | i | i | 11µM | i | i | i
Cc1c(C(=O)NCc2ccc(F)cc2)oc2ccc(S(=O)(=O)N3CCCCC3)cc12 | i | nt | i | nt | nt | i
CCOc1ccc(NS(=O)(=O)c2ccc(NS(C)(=O)=O)cc2)cc1 | i | i | i | i | i | i
CN1CCc2c(sc3nc(SCC(=O)N4CCCCC4)n(-c4ccccc4)c(=O)c23)C1 | i | i | i | i | 5.6µM | i
CN(C)C(=O)c1ccc(NC(=O)c2ccc(-c3ccc(Cl)cc3)o2)cc1 | nt | i | ? | i | i | i
O=C(CCn1c(=O)c2cccn2c2ccc(F)cc21)NCc1ccccc1F | i | nt | i | nt | nt | i
Cc1ccc(-c2nnc(Sc3nc4ccccc4o3)c3ccccc23)cc1 | i | i | i | i | i | i
O=C(NC1CCCCCC1)c1ccc(CS(=O)(=O)Cc2ccccc2F)o1 | i | i | i | i | i | i
CSc1nc(N2CCOCC2)c2c3c(sc2n1)CCCC3 | ? | i | 16µM | i | i | i
Cc1nc2ccc(NS(=O)(=O)c3ccc(C)c(C)c3)cc2s1 | i | i | i | i | i | i
COc1ccc(CCN2C(=O)N(c3cccc(C)c3)C(=O)C2CC(=O)Nc2ccccc2)cc1OC (stereo not drawn) | ? | nt | i | nt | nt | i
CCOc1ccc(S(=O)(=O)Nc2nc3ccccc3nc2Cl)cc1 | i | ? | 22.4µM | i | i | i
CSc1ccc(/C=C/C(=O)OCC(=O)NC2CC2)cc1 | i | i | 22µM | i | i | i
O=C(COC(=O)/C=C/c1ccc(C(F)(F)F)cc1)NCc1ccco1 | i | i | 18µM | i | i | i
CCOc1ccc(-c2noc(-c3ccncc3)n2)cc1OCC | i | i | i | i | i | i
